This is part of a sample that, as a whole, favours compounds with a hit. Of some 79,000 tested, about 15% had one in any assay. Active and inactive are the calls of the source. No stated cut-off is given here; in the data, active means growth inhibition above about 70%; inactive means the rest.
Legend:
[1] = NCI Yeast Anticancer Drug Screen. Data for the rad52 strain (AID 147);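 further: 0% = growth of vehicle-treated control cultures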; conditions: S. cerevisiae rad52 mutant growth inhibition, hits give high values
Method in brief: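 Here a repair-compromised yeast strain receives each compound; its growth is then quantified and normalised to vehicle-only controls.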

[2] = NCI Yeast Anticancer Drug Screen. Data for the wt1 strain (AID 149);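 further: 0% = growth of vehicle-treated wt1 cultures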; conditions: S. cerevisiae wt1 strain (SPY 50644) growth inhibition, hits give high values
Method in brief: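 Readout: yeast growth inhibition, normalised to vehicle controls, in the wt1 strain exposed to test compounds.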

[3] = NCI Yeast Anticancer Drug Screen. Data for the rad50EPP+ strain (AID 151);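 further: 0% = growth of vehicle-treated control cultures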; conditions: S. cerevisiae rad50 mutant strain, hits give high values
Method in brief: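 Read-out is yeast growth inhibition relative to vehicle; cells used were the rad50EPP+ strain.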

[4] = NCI Yeast Anticancer Drug Screen. Data for the mgt1 strain (AID 153); conditions: S. cerevisiae mgt1 mutant growth inhibition, hits give high values
Method in brief: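 Measured: inhibition of mgt1 yeast growth by compound, normalized to vehicle-treated cultures.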

[5] = NCI Yeast Anticancer Drug Screen. Data for the rad50 strain (AID 155);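 further: 0% = growth of vehicle-only cultures of the same strain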; conditions: S. cerevisiae rad50 strain growth inhibition, hits give high values
Method in brief: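 Compounds were tested on a yeast strain with an engineered DNA damage repair alteration; the reported value is growth inhibition normalised to vehicle treatment.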

[6] = NCI Yeast Anticancer Drug Screen. Data for the mec2-1 strain (AID 157); conditions: S. cerevisiae mec2-1 strain, hits give high values
Method in brief: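 Using mec2-1 yeast: add compound, measure growth, express inhibition versus vehicle-treated cultures.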

[7] = NCI Yeast Anticancer Drug Screen. Data for the rad14 strain (AID 159);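 further: 0% = growth of vehicle-treated control cultures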; conditions: S. cerevisiae rad14 strain growth inhibition, hits give high values
Method in brief: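 Compound-treated yeast with a defined DNA-repair lesion; growth inhibition normalised to vehicle-treated cultures.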

[8] = NCI Yeast Anticancer Drug Screen. Data for the sgs1 mgt1 strain (AID 161);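 further: 0% = growth of cultures given vehicle only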; conditions: S. cerevisiae sgs1 mgt1 strain, hits give high values
Method in brief: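 Yeast cells carrying a defined DNA-repair defect were exposed to test compounds. Growth inhibition was measured relative to vehicle-treated controls.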

[9] = NCI Yeast Anticancer Drug Screen. Data for the CLN2oe strain (AID 163);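 further: 0% = growth of vehicle-only control cultures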; conditions: S. cerevisiae CLN2oe strain, hits give high values
Method in brief: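 Whole-cell yeast growth assay. A strain engineered for altered cell-cycle control received compound, and inhibition relative to vehicle-treated cultures was recorded.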

[10] = NCI Yeast Anticancer Drug Screen. Data for the cln2 rad14 strain (AID 165);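 further: 0% = growth equal to vehicle treated cultures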; conditions: S. cerevisiae cln2 rad14 strain, hits give high values
Method in brief: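 Yeast strain cln2 rad14, bearing defects in cell cycle control and DNA repair, serves as the test system; values reflect growth inhibition compared with vehicle.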

[11] = NCI Yeast Anticancer Drug Screen. Data for the bub3 strain (AID 167); conditions: S. cerevisiae bub3 mutant strain, hits give high values
Method in brief: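 Growth of a checkpoint-deficient yeast mutant is measured after compound exposure. Values represent inhibition relative to vehicle.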

[12] = NCI Yeast Anticancer Drug Screen. Data for the wt2 strain (AID 169);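 further: 0% = growth of vehicle-treated yeast cultures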; conditions: S. cerevisiae wt2 strain growth inhibition, hits give high values
Method in brief: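 Treated yeast vs. vehicle-treated yeast: growth inhibition determined.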

[13] = NCI Yeast Anticancer Drug Screen. Data for the mlh1 strain (AID 171);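 further: 0% = growth of vehicle-treated control cultures of the same strain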; conditions: S. cerevisiae mlh1 strain growth inhibition, hits give high values
Method in brief: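 A yeast strain with a defined genetic lesion serves as the test organism. Cultures receive compound or vehicle, and growth is measured.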

[14] = NCI Yeast Anticancer Drug Screen. Data for the sgs1 strain (AID 173);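 further: 0% = growth of vehicle-only control cultures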; conditions: S. cerevisiae sgs1 mutant, hits give high values
Method in brief: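 A genetically defined yeast mutant is incubated with the test compound, and its growth is compared to that of the same strain given vehicle.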

[15] = NCI Yeast Anticancer Drug Screen. Data for the rad18 strain (AID 177); conditions: S. cerevisiae rad18 mutant growth inhibition, hits give high values
Method in brief: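 Measured value is growth inhibition of a yeast strain bearing a DNA repair alteration, referenced to vehicle-treated cells.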

[16] = at 5.0 µM (retest, dose inferred, filed as 0.5)
[17] = at 50.0 µM (retest, dose inferred, filed as 5.0)

Measured: growth inhibition

CC1=COC2=C(C)C(=O)C(=O)c3c(C)ccc1c32
inactive: [1]; at 1.2 µM 20% | [1]; at 3.7 µM 23% | [1]; at 11.0 µM 30% | [1]; at 33.0 µM 68% | [2]; at 1.2 µM 30% | [2]; at 3.7 µM 38% | [2]; at 11.0 µM 45% | [3]; at 1.2 µM 2% | [3]; at 3.7 µM 7% | [3]; at 11.0 µM 19% | [3]; at 33.0 µM 42% | [3]; at 100.0 µM 60% | [4]; at 1.2 µM 41% | [4]; at 3.7 µM 28% | [4]; at 11.0 µM 37% | [5]; at 1.2 µM 34% | [5]; at 3.7 µM 39% | [5]; [16] 25% | [5]; at 11.0 µM 53% | [5]; [17] 47% | [6]; at 1.2 µM 43% | [6]; at 3.7 µM 40% | [6]; [16] 36% | [6]; at 11.0 µM 48% | [6]; [17] 59% | [7]; at 1.2 µM 10% | [7]; at 3.7 µM 17% | [7]; at 11.0 µM 20% | [8]; [16] 51% | [8]; [17] 67% | [9]; at 1.2 µM 37% | [9]; at 3.7 µM 44% | [9]; at 11.0 µM 36% | [10]; [16] 16% | [10]; [17] 32% | [11]; at 1.2 µM 67% | [12]; at 1.2 µM -19% | [12]; at 3.7 µM -18% | [12]; at 11.0 µM -19% | [12]; at 33.0 µM 6% | [13]; at 1.2 µM 25% | [13]; at 3.7 µM 27% | [13]; at 11.0 µM 47% | [14]; at 1.2 µM 23% | [14]; at 3.7 µM 29% | [14]; at 11.0 µM 35% | [15]; at 1.2 µM -3% | [15]; at 3.7 µM 18% | [15]; at 11.0 µM 30%
active: [1]; at 100.0 µM 93% | [2]; at 33.0 µM 77% | [2]; at 100.0 µM 96% | [4]; at 33.0 µM 89% | [4]; at 100.0 µM 94% | [5]; at 33.0 µM 85% | [5]; at 50.0 µM 88.3% | [5]; at 100.0 µM 93% | [6]; at 33.0 µM 80% | [6]; at 50.0 µM 89.2% | [6]; at 100.0 µM 95% | [7]; at 33.0 µM 79% | [7]; at 100.0 µM 95% | [8]; at 50.0 µM 77.5% | [9]; at 33.0 µM 77% | [9]; at 100.0 µM 95% | [10]; at 50.0 µM 77.8% | [11]; at 3.7 µM 70% | [11]; [16] 77% | [11]; at 11.0 µM 84% | [11]; at 33.0 µM 91% | [11]; [17] 82% | [11]; at 50.0 µM 81% | [11]; at 100.0 µM 93% | [12]; at 100.0 µM 91% | [13]; at 33.0 µM 82% | [13]; at 100.0 µM 94% | [14]; at 33.0 µM 80% | [14]; at 100.0 µM 94% | [15]; at 33.0 µM 79% | [15]; at 100.0 µM 93%

Source: PubChem BioAssay (NCI)
